# S2 tox: Viability Counterscreen for Primary qHTS for Inhibitors of ATXN expression; 0.49% of 400,000 active; AID 651635, 2014; S2 cells (HEK-293 line with an ATXN2-luciferase reporter) viability, CellTiter-Fluor protease fluorescence, 24 h; Potency, µM (series often up to 56.7 µM), hits mostly cytotoxic; further: nearly all actives have a fitted effect of over 40% in size
# Nrf2 inh: Nrf2 qHTS screen for inhibitors. Potency, µM (titrated, usually from 46 µM), hits mostly inhibitors. AID 504444, 2011. A549 ARE-Fluc reporter, luciferase luminescence, 18-24 h. 2.1% of 360,000 active; further: nearly all actives have a fitted effect of over 60% in size
#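 Nrf2 function is reported as luminescence of an ARE-controlled luciferase in A549 cells. Compounds were tested at several concentrations, and a CellTiter-Fluor read on the same wells flagged cytotoxicity.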
# A549 viability: Nrf2 qHTS screen for inhibitors: counterscreen for cytotoxicity. 0.16% of 390,000 active. A549 ARE-Fluc cells, CellTiter-Fluor viability, 18-24 h. AID 504648, 2011. Potency, µM (doses to about 46 µM), hits mostly inhibitors
#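 A549 ARE_Fluc cells in 5% FBS OPTI-MEM were exposed to compounds in concentration-response for 18-24 h at 37 deg C. Viability was read by CellTiter-Fluor fluorescence (Ex 405/Em 525) after 30 min, before the luciferase read.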
# ATXN2 expr inh: Primary qHTS for Inhibitors of ATXN expression | HEK-293 ATXN2-luciferase reporter, luminescence, 24 h | Potency, µM (titrated, usually from 57 µM), hits mostly inhibitors | 0.72% of 360,000 active | AID 1745845, 2022; further: nearly all actives have a fitted effect of over 55% in size
#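 ATXN2-luciferase reporter cells (luciferase flanked by upstream and downstream ATXN2 gene portions) were treated 24 h at 37 °C with compounds at up to 57 uM. SteadyGlo luminescence gave expression; GF-AFC fluorescence gave viability.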
# Nrf2 activator: qHTS of Nrf2 Activators. AREc32 ARE-luciferase reporter (MCF7-derived line), luminescence, 24 h. Potency, µM (titrated, usually from 46.1 µM), actives largely listed as activators. 0.31% of 410,000 active. AID 624171, 2012; further: nearly all actives have a fitted effect of over 65% in size
#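 AREc32 cells carrying an ARE-driven firefly luciferase, 1000 cells/well in OPTI-MEM with 5% FBS, dosed after overnight attachment and incubated 24 hr at 37 deg C. Steady-Glo luminescence read after 30 min at RT.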
# A number is an active result; . = inactive; ? = inconclusive; / = no result shown; ! = not active in a repeat; [ ] = remark or other dose. Compounds with a hit are over-represented: about 2.9% of the library has one in this group of screens. The call rests on the fitted dose curve; in most records, active means well fitted curve in the direction sought with a large enough effect; inconclusive means small, poorly fitted or top-dose-only effect, or another doubt; inactive means no such curve, though single readings can be large; an effect the other way counts as inactive or inconclusive.
SMILES,S2 tox,Nrf2 inh,A549 viability,ATXN2 expr inh,Nrf2 activator
CC(C)(C)c1ccc(S(=O)(=O)N[C@H]2CC[C@@H](n3cc(C(=O)N4CCCC4)nn3)CC2)cc1,.,/,/,/,/
CCN(C(=O)Cn1c(SCC(=O)Nc2ccc(OC)cc2)nc2ccccc21)c1cccc(C)c1,?,/,.,.,.
CN1CCN(c2oc(COc3ccc(-c4ccccc4)cc3)nc2C#N)CC1,.,16.4µM,?,.,.
CSc1nnc(NC(=O)c2nc(S(=O)(=O)Cc3cccc(C)c3)ncc2Cl)s1,22.4µM,?,.,28.2µM,?
C#Cc1cccc(Nc2nc(NCc3ccccc3OC)nc3ccsc23)c1,20µM,/,/,20µM,.
COc1cccc(C(NC(C)=O)c2ccc3cccnc3c2O)c1 (stereo unspecified),?,?,.,?,.
O=[N+]([O-])c1ccc(NC(c2ccccc2)c2ccc3cccnc3c2O)cc1 (stereo unspecified),.,?,.,2.82µM,.
O=C(NCCN1CCOCC1)c1cnn(-c2nccc(-c3ccccc3F)n2)c1C1CC1,.,/,/,/,/
OC[C@H]1O[C@@H](n2cnc3c(NCc4ccco4)ncnc32)[C@H](O)[C@@H]1O,?,8.2µM,?,?,?
Cc1c(Cl)cccc1NC(=O)Nc1nnc(N(C)C2CCCCC2)s1,/,18µM,.,/,.
CCCC1O[C@@H]2C[C@H]3[C@@H]4CCC5=CC(=O)C=C[C@]5(C)[C@H]4[C@@H](O)C[C@]3(C)[C@]2(C(=O)CO)O1 (stereo partly specified),.,?,.,.,.
Oc1cc(-c2cccnc2)cc2cccnc12,?,.,.,?,.
O=c1cc(-c2ccccc2Cl)oc2cccc(O)c12,.,.,.,.,.
CC(C)(C)c1ccc(C(=O)NCCCNC(=O)c2cccnc2)cc1,.,8.2µM,.,.,.
CCOc1cc(/C=C2\CCC/C(=C\c3cc(Cl)c(O)c(OCC)c3)C2=O)cc(Cl)c1O,16µM,?,?,8.9µM,?
CCOC(=O)N1CCN(Cc2cc(Cl)c3cccnc3c2O)CC1,?,.,.,3.5µM,.
O=C(NC1CCCC1)c1sc(=S)n2c1[nH]c(=O)c1ccccc12,.,16µM,?,?,.
CCn1c2c(c(=O)n3ncc(C(=O)Nc4cccc(Cl)c4C)c13)CN(Cc1ccc(OC)cc1)CC2,.,/,.,.,.
COc1ccc(CNc2ncnc3c2[nH]c2cc(OC)c(OC)cc23)cc1,.,.,.,?,.
COc1ccccc1C(CCNCc1ccc(N(C)C)cc1)c1ccc(OC(C)C)cc1 (stereo unspecified),32µM,.,.,/,.
CC1CCN(S(=O)(=O)c2ccc3nc(Nc4cccc(F)c4)ccc3c2)CC1,/,20.6µM,?,?,.
O=C1C(=Cc2ccc(Cl)cc2)Cc2ccccc21,.,/,/,.,?
NC[C@H]1O[C@H](O[C@@H]2[C@@H](O)[C@@H](O[C@H]3O[C@H](CO)[C@@H](O)[C@H](N)[C@@H]3O)[C@H](N)C[C@@H]2N)[C@H](O)[C@@H](O)[C@H]1O,/,/,/,.,/
Cc1ccc(Cn2cc(CCC(=O)NCC(C)c3ccccc3)c3ccccc32)cc1 (stereo unspecified),/,18µM,?,/,.
COc1ccccc1N1CCN(c2nc(CNC(=O)C3CCOC(C)(C)C3)nc3ccccc23)CC1 (stereo unspecified),.,/,/,/,/
SMILES,S2 tox,Nrf2 inh,A549 viability,ATXN2 expr inh,Nrf2 activator
COc1ccccc1C(=O)N[C@@H]1c2ccccc2C2(CCN(Cc3ccc(C)o3)CC2)[C@H]1O,.,/,/,/,/
CCOC(=O)[C@@H]1[C@H]2COc3cc(OC)ccc3[C@H]2N2C(=O)N(c3ccc(C(F)(F)F)cc3)C(=O)[C@]12C,?,20.6µM,.,.,.
O=C(/C=C/c1ccco1)OCc1nnc(-c2ccccc2)o1,.,.,.,.,11µM
O=C(C1=C[C@@H](c2csc3ccccc23)C[C@@H](OCc2ccc(CO)cc2)O1)N1CCN(Cc2ccc3c(c2)OCO3)CC1,?,?,.,?,.
COc1ccc(-c2cc3nc(C)c(C)c(N4CCN(C(=O)c5ccoc5)CC4)n3n2)cc1,.,/,/,.,.
CCOc1ccc(NS(=O)(=O)c2cc(OC)ccc2OC)cc1,.,.,.,.,.
COc1cccc2c1OCC(C(=O)O)C2 (stereo unspecified),.,.,.,.[11.3 µM],.
O=C(CSc1nnc(NC(=O)c2ccccc2)s1)NCc1ccco1,.,.,.,.,4.5µM
CCc1ccc(-n2nc(C)c3c(C(=O)N4CCN(c5cccc(Cl)c5)CC4)cc(C)nc32)cc1,.,?,.,.,.
CC1CCN(C(=S)NCCc2ccccc2)CC1,.,/,.,.,.
Nc1ccc(-c2n[nH]c(=O)c3ccccc23)cc1N,.,16µM,.,.,.
CCOC(=O)c1c[nH]c(=S)n(-c2ccccc2)c1=O,.,.,.,.,.
FC(F)(F)c1cc(CCN2CCNC[C@H]2Cc2cccc3ccccc23)cc(C(F)(F)F)c1,40µM,.,.,?,.
COc1ccc(CCNC(=O)c2cc3c(=O)n4cccc(C)c4nc3n2C)cc1,/,.,.,/,.
CC(=O)c1sc(NC(=O)CCS(=O)(=O)c2ccc(C)cc2)nc1C,.,.,?,.,22µM
CCc1cccc(NC(=O)CN2C(=O)COc3ccc(S(=O)(=O)N4CCC(C)CC4)cc32)c1,/,/,.,/,.
CC(=O)C(C(C)=O)c1c(Cl)c(O)c(O)c2c(C(=O)c3ccccc3)coc12,?,?,?,25.1µM,.
O=C(COc1cccc(NC(=O)c2ccccc2)c1)c1ccccc1,.,20.6µM,.,.,.
COc1ccc(Cn2c(SCc3ccc(C(=O)NC4CCCCC4)cc3)nc3ccncc32)cc1,.,13µM,.,?,.
O=C(OCc1cnc(Cl)s1)c1ccccc1Cl,.,/,.,.,.
O=c1[nH]c2ccc(NCc3ccc(-c4cccc(Cl)c4)o3)cc2[nH]1,?,.,.,.,.
O=C(Nc1ccc2c(c1)OCO2)C1CCN(S(=O)(=O)c2ccc3c(c2)OCCO3)CC1,.,?,.,.,.
Cc1ccc(-n2nc3c(=O)n(C(C)C(=O)NCc4ccccc4Cl)nc(C)c3c2C)cc1 (stereo unspecified),.,15µM,.,.,.
O=C1c2ccccc2NC(c2ccc(Br)s2)N1O (stereo unspecified),.,18µM,.,/,.
C[C@H](CO)N1C[C@H](C)[C@@H](CN(C)C(=O)Nc2ccc(C(F)(F)F)cc2)Oc2c(NC(=O)C3CCCCC3)cccc2C1=O,?,.,.,.,.
CCCn1c(=NC(=O)c2cc3ccccc3o2)c(C(=O)OCC)cc2c(=O)n3ccccc3nc21,.,.[9.27 µM],.,.,.
COc1cc(NC(=O)c2ccc([N+](=O)[O-])o2)ccc1NC(=O)c1cccs1,.,.,23µM,.,11µM
O=C(c1ccc(CSc2nc3ccncc3n2Cc2ccc(F)cc2)cc1)N1CCCCCC1,?,18.4µM,.,.,.

# Screens deposited in PubChem BioAssay by National Center for Advancing Translational Sciences (NCATS).
